“And” between values parts separate entries of the source, which are not always exact repeats. Equal entries are not always repeated. Inconclusive results are not listed. Entries that show only a call come without a potency. The source made the active and inactive calls. Calls follow the shape of the dose curve; as a rule, active = well fitted inhibition curve with a large enough effect in the repeat runs; inconclusive = weak or mixed curves; inactive = no such curve, though single readings can be large or run the other way.

Consider 39 molecules from PubChem BioAssay (Tox21).
Also: nearly all actives have a fitted effect of over 50% in size.
Potency is read from the fitted curve at half-maximal effect.

Chain of Cytochrome P450 1A2 (Homo sapiens) (P05177 whole entry, looked up): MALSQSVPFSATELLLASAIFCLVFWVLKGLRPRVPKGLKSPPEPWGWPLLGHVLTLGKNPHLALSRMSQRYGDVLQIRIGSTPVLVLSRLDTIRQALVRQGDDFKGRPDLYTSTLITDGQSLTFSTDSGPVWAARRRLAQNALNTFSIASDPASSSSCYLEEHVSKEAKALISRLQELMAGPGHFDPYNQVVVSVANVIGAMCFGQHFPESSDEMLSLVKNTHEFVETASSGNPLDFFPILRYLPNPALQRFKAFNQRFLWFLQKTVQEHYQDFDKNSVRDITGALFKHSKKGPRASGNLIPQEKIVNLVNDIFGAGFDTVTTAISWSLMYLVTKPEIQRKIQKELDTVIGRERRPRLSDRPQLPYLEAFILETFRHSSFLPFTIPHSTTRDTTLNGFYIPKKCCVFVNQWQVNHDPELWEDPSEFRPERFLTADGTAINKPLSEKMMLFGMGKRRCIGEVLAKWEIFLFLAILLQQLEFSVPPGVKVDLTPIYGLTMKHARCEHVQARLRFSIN
Chain of Cytochrome P450 2C9 (Homo sapiens) (P11712 whole entry, looked up): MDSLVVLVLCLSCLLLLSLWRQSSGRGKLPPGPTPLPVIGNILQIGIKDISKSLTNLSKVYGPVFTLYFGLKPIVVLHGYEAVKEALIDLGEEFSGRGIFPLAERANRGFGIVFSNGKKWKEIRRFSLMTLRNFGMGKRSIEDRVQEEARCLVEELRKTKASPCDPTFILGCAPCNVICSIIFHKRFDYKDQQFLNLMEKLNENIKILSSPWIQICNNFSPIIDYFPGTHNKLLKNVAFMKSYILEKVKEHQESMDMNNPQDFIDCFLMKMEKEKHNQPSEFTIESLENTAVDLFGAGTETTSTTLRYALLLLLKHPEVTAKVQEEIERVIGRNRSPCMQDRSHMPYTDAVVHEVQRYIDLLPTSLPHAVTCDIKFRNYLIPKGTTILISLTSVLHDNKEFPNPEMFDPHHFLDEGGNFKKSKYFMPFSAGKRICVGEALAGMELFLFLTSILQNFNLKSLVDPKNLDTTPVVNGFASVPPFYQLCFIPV

The first assay concerns the target Cytochrome P450 2C9 (Homo sapiens) (UniProt P11712). Briefly: Cytochrome P450 Family 2 Subfamily C Member 9 (CYP2C9) small molecule antagonists: luciferase reporter qHTS assay (AID 1671198). Conditions: P450-Glo CYP2C9 enzyme assay, luciferin luminescence; series mostly up to 115 µM. The procedure, abridged:
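P450-Glo proluciferin substrate with CYP2C9 enzyme; 10 min RT preincubation, then NADPH regeneration 1 h at 37C; luciferin detection reagent 20 min RT, luminescence in relative luminescence units.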
(Reporter assays use an easily measured gene product as a stand-in for the process of interest.)
On to `C#CC(O)CCC` (stereo not given), for which the Potency entry was “inactive”.

Consider `CCCCCCCCCCc1ccccc1`, for which the Potency result is “inactive”.

As to `O=S(O)O`, the activity change, negative = inhibition is -8.41% [at 23.6 µM] (inactive).

On to `CCCCCCCC(OC)OC`, for which the Potency entry was “inactive”.

Consider `O=S(=O)(O)c1cc(S(=O)(=O)O)c2ccc3c(S(=O)(=O)O)cc(S(=O)(=O)O)c4ccc1c2c43`, for which the activity change, negative = inhibition was -1.93% [at 23.6 µM] (inactive).

Regarding `CC(C)(C)CC(C)(C)c1ccccc1O`, the Potency is 17.9 µM (active).

As for `Cc1c(C(=O)O)cccc1[N+](=O)[O-]`, the Potency entry is “inactive”.

Consider `CCCCCCCOC(=O)c1ccc(O)cc1`, for which the Potency was 35.6 µM (active) and 39.9 µM (active).

With `Cc1occc1SSc1ccoc1C`, the Potency is 56.4 µM (active).

Take `Cc1ccc(N)cc1O`: the Potency was 21.8 µM (active).

On to `O=C(O)CCn1c2c(c3ccccc31)C[C@H](NS(=O)(=O)c1ccc(F)cc1)CC2`, for which the Potency was 17.4 µM (active).

In the case of `C[n+]1c2cc(N)ccc2cc2ccc(N)cc21` (tested in a mixture with another compound), the Potency entry was “inactive”.

With `Cc1c(C)n(Cc2ccccc2)c2ccc(C(=O)OCCN(C)C)cc12`, the Potency is 15.5 µM (active).

Consider `Cc1ccc2ccc3cccc4ccc1c2c34`, for which the Potency was 63.2 µM (active).

For the molecule `O=C1NCCN1CCN1CCC(c2cn(-c3ccc(F)cc3)c3ccc(Cl)cc23)CC1`, the Potency entry was “inactive”.

Take `CCN(CC)CCOC(=O)C1(C2CCCCC2)CCCCC1`: the Potency result is “inactive”.

Consider `COCC(=O)O[C@]1(CCN(C)CCCc2nc3ccccc3[nH]2)CCc2cc(F)ccc2[C@@H]1C(C)C`, for which the Potency result was “inactive”.

`O=C(Nc1ccc(Cl)cc1)Nc1ccc(Cl)c(C(F)(F)F)c1`: the Potency is 13.8 µM (active).

On to `CCOC(=O)C1=C(C)NC(C)=C(C(=O)OCC)C1c1ccccc1/C=C/C(=O)OC(C)(C)C`, for which the Potency was 1.1 µM (active).

On to `Cc1ccc(O)cn1`, for which the Potency entry is “inactive”.

Turning to `CCO[Si](C)(C)OCC`, the Potency result was “inactive”.

Regarding `Clc1cccnc1`, the Potency result was “inactive”.

In the case of `Cc1cccc(N(C)C)c1`, the Potency entry is “inactive”.

In the case of `COc1ccc(-n2nc(CCC(=O)N(C)O)cc2-c2ccc(Cl)cc2)cc1`, the Potency is 3.89 µM (active).

As to `CC(C)c1ccc(O)c(C(C)C)c1`, the Potency is 35.6 µM (active).

Take `Cc1cc2c(C(C)C)c(O)c(O)c(C=O)c2c(O)c1-c1c(C)cc2c(C(C)C)c(O)c(O)c(C=O)c2c1O`: the Potency was 34.7 µM (active).

Take `O[C@@H](c1cc(C(F)(F)F)nc2c(C(F)(F)F)cccc12)[C@H]1CCCCN1`: the Potency entry was “inactive”.

Regarding `O=C1NC2CCCCN2C12CCN(CCCN1c3ccccc3CCc3ccc(Cl)cc31)CC2` (stereo not given), the Potency entry was “inactive”.

For the molecule `CCCCCCOc1ccc(O)cc1`, the Potency is 39.9 µM (active).

As for `c1cc[nH]c1`, the Potency result is “inactive”.

`CN(C)c1ccc(N=NS(=O)(=O)O)cc1`: the Potency was 5.09 µM (active).

As for `C=C(C)CCCC`, the Potency entry was “inactive”.

Regarding `CNC(=O)c1cc(Oc2ccc(NC(=O)Nc3ccc(Cl)c(C(F)(F)F)c3)cc2)ccn1`, the Potency was 17.4 µM (active).

Regarding `CCCCN(CCCC)CCC(O)c1cc2c(Cl)cc(Cl)cc2c2cc(C(F)(F)F)ccc12` (stereo not given), the Potency entry is “inactive”.

Turning to `CC1=C(/C=C/C(C)=C/C=C/C(C)=C\C=O)C(C)(C)CCC1`, the Potency was 59.9 µM (active).

Take `CC1CCCCC1`: the Potency entry was “inactive”.

`Cn1cnc2ncnc(N)c21`: the Potency entry was “inactive”.

`C/C=C/C(=O)Oc1c(CCCCCC(C)C)cc([N+](=O)[O-])cc1[N+](=O)[O-]`: the Potency is 2.52 µM (active).

On to `O=C(Oc1ccccc1)c1cccc(C(=O)Oc2ccccc2)c1`, for which the Potency is 7.48 µM (active).

In a further assay the target is Cytochrome P450 1A2 (Homo sapiens) (UniProt P05177). The assay can be described thus: Cytochrome P450 Family 1 Subfamily A Member 2 (CYP1A2) small molecule antagonists: luciferase reporter qHTS assay (AID 1671199). Conditions: P450-Glo CYP1A2 enzyme, luciferin luminescence, 1 h; series mostly up to 115 µM. In outline:
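CYP1A2 turnover of a luminogenic substrate was quantified after 1 h with NADPH regeneration at room temperature. Furafylline served as positive control.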
With `O=S(O)O`, the activity change, negative = inhibition is -6.76% [at 23.6 µM] (inactive).

Turning to `CCCCCCCC(OC)OC`, the Potency result was “inactive”.

Regarding `O=S(=O)(O)c1cc(S(=O)(=O)O)c2ccc3c(S(=O)(=O)O)cc(S(=O)(=O)O)c4ccc1c2c43`, the activity change, negative = inhibition is -17.6% [at 23.6 µM] (inactive).

For `Cc1c(C(=O)O)cccc1[N+](=O)[O-]`, the Potency entry was “inactive”.

Regarding `CCCCCCCOC(=O)c1ccc(O)cc1`, the Potency is 5.64 µM (active) and 20 µM (active).

For the molecule `Cc1ccc(N)cc1O`, the Potency was 11.1 µM (active).

In the case of `O=C(O)CCn1c2c(c3ccccc31)C[C@H](NS(=O)(=O)c1ccc(F)cc1)CC2`, the Potency result was “inactive”.

In the case of `C[n+]1c2cc(N)ccc2cc2ccc(N)cc21` (tested in a mixture with another compound), the Potency was 2.19 µM (active).

With `Cc1ccc2ccc3cccc4ccc1c2c34`, the Potency is 0.563 µM (active).

As to `COCC(=O)O[C@]1(CCN(C)CCCc2nc3ccccc3[nH]2)CCc2cc(F)ccc2[C@@H]1C(C)C`, the Potency result is “inactive”.

As for `O=C(Nc1ccc(Cl)cc1)Nc1ccc(Cl)c(C(F)(F)F)c1`, the Potency was 25.7 µM (active).

In the case of `Cc1ccc(O)cn1`, the Potency entry is “inactive”.

On to `CCO[Si](C)(C)OCC`, for which the Potency entry was “inactive”.

As for `Cc1cccc(N(C)C)c1`, the Potency result was “inactive”.

Turning to `Cc1cc2c(C(C)C)c(O)c(O)c(C=O)c2c(O)c1-c1c(C)cc2c(C(C)C)c(O)c(O)c(C=O)c2c1O`, the Potency entry was “inactive”.

Take `O=C1NC2CCCCN2C12CCN(CCCN1c3ccccc3CCc3ccc(Cl)cc31)CC2` (stereo not given): the Potency result is “inactive”.

As for `c1cc[nH]c1`, the Potency result was “inactive”.

For `CN(C)c1ccc(N=NS(=O)(=O)O)cc1`, the Potency is 9.45 µM (active).

Take `CNC(=O)c1cc(Oc2ccc(NC(=O)Nc3ccc(Cl)c(C(F)(F)F)c3)cc2)ccn1`: the Potency result was “inactive”.

As to `CC1CCCCC1`, the Potency was 63.3 µM (active).

Take `C/C=C/C(=O)Oc1c(CCCCCC(C)C)cc([N+](=O)[O-])cc1[N+](=O)[O-]`: the Potency was 25.2 µM (active).
